Bioassay records (PubChem)
ADAM10 inh = ADAM10 inhibition, QFRET primary screen | O14672 | recombinant ADAM10, EDANS/DABCYL FRET peptide cleavage, 3 h | inhibition, % at 7 µM | actives 0.62% (n = 370,000) | AID 720582;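 active = inhibition above a per-campaign cutoff equal to the mean of compounds falling between control-based bounds plus 3 SD, cut at about 20% in these data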
KLK7 zymogen act = activates the human kallikrein-7 zymogen; P49862; purified proKLK7, EDANS-DABCYL substrate fluorescence; 100% is mature enzyme control, 0% vehicle; activation, % at 7 µM; actives 0.9% (n = 370,000); AID 652039;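 active = activation above the mean of all tested compounds plus 3 SD, computed per campaign excluding outliers beyond control limits, cut at about 13% in these data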
ADAM17 inh = inhibits human ADAM17. recombinant ADAM17, EDANS/DABCYL FRET peptide cleavage. inhibition, % at 6.95 µM. actives 0.83% (n = 370,000). AID 720648;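 active = inhibition above the mean of compounds lying between control limits plus 3 SD, set per campaign, cut at about 8.5% in these data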
Target sequence (P78536 215-824 limits assumed): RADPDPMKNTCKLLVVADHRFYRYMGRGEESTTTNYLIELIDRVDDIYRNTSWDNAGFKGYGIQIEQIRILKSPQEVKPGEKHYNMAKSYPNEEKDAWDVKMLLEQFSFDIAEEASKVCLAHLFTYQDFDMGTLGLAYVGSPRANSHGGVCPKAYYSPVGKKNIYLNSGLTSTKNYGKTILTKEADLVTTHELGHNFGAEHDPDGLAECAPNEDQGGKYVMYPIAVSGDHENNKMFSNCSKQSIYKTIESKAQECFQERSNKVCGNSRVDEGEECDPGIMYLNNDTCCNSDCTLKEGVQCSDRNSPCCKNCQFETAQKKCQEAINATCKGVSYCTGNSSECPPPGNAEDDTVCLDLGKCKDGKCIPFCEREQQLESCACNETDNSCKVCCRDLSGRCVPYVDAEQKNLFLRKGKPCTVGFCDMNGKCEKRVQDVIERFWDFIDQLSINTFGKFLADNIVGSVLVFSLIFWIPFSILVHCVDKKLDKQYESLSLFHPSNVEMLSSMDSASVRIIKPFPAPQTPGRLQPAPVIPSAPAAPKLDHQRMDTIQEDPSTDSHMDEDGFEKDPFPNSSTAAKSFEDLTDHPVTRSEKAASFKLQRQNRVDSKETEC
V-ATPase pHluor = regulators of yeast V-ATPase proton transport; actives 0.37% (n = 350,000); S. cerevisiae, pHLuorin cytosolic pH fluorescence; response, % at 10 µM; in the data active = response mostly above about 7.3%, no sharp cut-off; inactive = mostly below about 5.4%; note: actives read high
proKLK7 act conf = confirmation of human kallikrein-7 zymogen activators; purified proKLK7, EDANS-DABCYL substrate fluorescence; scaled: vehicle 0, mature enzyme 100; shares compounds with KLK7 zymogen act; activation, % at 7 µM; actives 68% (n = 3,200); AID 686949;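 active = activation, as change over the incubation, above the mean of all tested compounds plus 3 SD, cut at about 13% in these data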
EDANS interfere = fluorescence interference counter-screen for KLK7 activators; shares compounds with KLK7 zymogen act; EDANS-DABCYL substrate fluorescence interference, no enzyme, 4 h; solvent 0%, active enzyme control 100%; activation, % at 7 µM; actives 80% (n = 3,200); AID 686952;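 active = activation above the all-compound mean plus 3 SD, ignoring values outside control-based bounds, cut at about 4.8% in these data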;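 note: value is the 4 h activation minus the activation read at time zero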
K7 EDANS ctr = optically interferes with EDANS-DABCYL fluorescence, kallikrein-7 activator counter-screen | shares compounds with KLK7 zymogen act | EDANS-DABCYL peptide fluorescence interference, no enzyme | EC50, µM | actives 20% (n = 250) | AID 720493;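 active = compounds that raise the fluorescence signal in this interference counterscreen, with EC50 at or below 10 µM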;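 note: intact quenched peptide substrate alone read at 355 nm excitation and 520 nm emission; signal is fluorescence gain from T0 to T4 after four hours at room temperature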
A number is an active result; i = inactive; nt = not tested or not shown. A selection: hits, their analogues and other compounds. The true share with any hit is near 2.3%.

SMILES	ADAM10 inh	KLK7 zymogen act	ADAM17 inh	V-ATPase pHluor	proKLK7 act conf	EDANS interfere	others
CC(=O)Nc1ccc(NC(=O)C2CCCN(c3nnc(-n4cccc4)s3)C2)cc1 (stereo not given)	i	i	i	i	nt	nt
O=C(NCc1ccco1)/C(=C/c1ccc(C(F)(F)F)cc1)c1nc2ccccc2[nH]1	i	61	i	i	84	96
CC(C)COc1ccc(-c2csc(N3CCC(C(N)=O)CC3)n2)cc1	i	nt	i	nt	nt	nt
O=C(CCCOC(=O)c1cccnc1Cl)c1ccc(Br)cc1	i	i	i	i	nt	nt
Cc1oc2c(CN3CCCC3)c(O)ccc2c(=O)c1-c1ccc(Cl)cc1	i	27	i	i	40	50
O=S1(=O)CCN2C=C(Br)C=C(Br)C2=N1	i	i	i	i	nt	nt
CC(C)(C)N(Cc1ccccc1)C(=O)COC(=O)Cn1cnc2ccccc2c1=O	i	15	i	i	i	i
O=C(CSc1nnc(-c2cccc(Cl)c2)n1Cc1ccco1)c1ccc(F)cc1	i	i	i	nt	nt	nt
COc1ccc2c(c1)c1ncn(CCN3CCCCC3)c(=O)c1n2C	i	17	i	i	i	i
CC(NC(=O)C=Cc1ccco1)C(=O)NC(Cc1ccccc1)C(N)=O (stereo not given)	i	i	i	nt	nt	nt
Cc1ccc(CN2CCCCC(NC(=O)Cc3cccs3)C2=O)cc1 (stereo not given)	i	i	i	nt	nt	nt
O=C(CN1CCCCC1)N1CCCc2c1c(=O)oc1ccc(OCc3ccccc3)cc21	i	i	i	i	nt	nt
CC(=O)Nc1cccc(C(=O)Oc2cccc(C)c2)c1O	i	40	i	i	48	51
CN1CC=C2C(C#N)=C(N)C(C#N)(C#N)[C@H](c3cccc(Cl)c3)C2C1 (stereo not given in full)	i	13	i	i	34	35
CCOC(=O)c1cc(Cl)c2c(ccc3ccccc32)n1	i	i	i	i	nt	nt
C=CCN1C(=O)[C@@H](CC(=O)NCc2ccccc2)[C@]2(C(=O)OC)CCCCC=C12	i	i	i	nt	nt	nt
COc1ccc(C2CC(c3cccs3)=Nc3ccccc3S2)cc1 (stereo not given)	i	40	i	i	i	i
O=C(Nc1nc2ncccn2c1-c1ccc(F)c(F)c1)C1CC1	i	17.7	i	nt	20.2	23.9
CN(C)c1cccc2c(S(=O)(=O)NC(=O)[C@H]3O[C@@H](n4cnc5c(N)ncnc54)[C@H](O)[C@@H]3O)cccc12	i	25	i	nt	35	23	K7 EDANS ctr=8.8
CCCCNc1nccnc1-c1cccc(C=O)c1	i	212	i	nt	299	289
CCc1cc(=O)oc2c3c(cc(OCC(=O)NC4CC4)c12)OC(C)(C)CC3	i	13.2	i	i	i	i
O=C(OCc1ccccc1)[C@H](Cc1ccccc1)NC(=O)[C@@H]1CC=C[C@@H]2CCN(Cc3ccccc3)C(=O)[C@@H]21	i	nt	i	nt	nt	nt
COc1ccc2c3c(n(C(=O)OC(C)(C)C)c2c1)C1CC=C(COC(C)=O)CN1CC3 (stereo not given)	i	18	i	nt	i	9.5
CC(C)c1[nH]nc2c1C(c1cccc(C(F)(F)F)c1)N(c1ccccc1)C2=O (stereo not given)	i	i	i	nt	nt	nt
O=C(Nc1ccc(NC(=O)c2cccs2)cc1)c1cccs1	i	14	i	i	30	22	K7 EDANS ctr=i
SMILES	ADAM10 inh	KLK7 zymogen act	ADAM17 inh	V-ATPase pHluor	proKLK7 act conf	EDANS interfere	others
CC(C)(C)c1cc(C(=O)NN)n(Cc2ccc(F)cc2)n1	i	i	i	i	nt	nt
CCCCn1c(N)c(N(CC(C)C)C(=O)CN2C(=O)c3ccccc3C2=O)c(=O)[nH]c1=O	i	i	i	i	nt	nt
CCN(CC)c1ccc2c(C)c(CN3CCOCC3)c(=O)oc2c1	nt	nt	nt	i	nt	nt
N#CC1=C(N)C(C#N)(C#N)C(c2ccncc2)C2CN(C(=O)OCc3ccccc3)CC=C12 (stereo not given)	i	17	i	i	36	35
S=C(SCc1nc(-c2ccc(Cl)cc2)no1)N1CCSCC1	i	i	i	nt	nt	nt
CCOC(=O)c1cn(C2CC2)c2c(F)c(NCCCN(C)C)c(F)cc2c1=O	i	20	i	i	i	12
COc1ccc2c(C(=O)NCCCCO)c(-c3ccc(S(C)(=O)=O)cc3)sc2c1	i	48.6	i	i	65.2	82.2
